Bioassay records: PubChem BioAssay, National Center for Advancing Translational Sciences (NCATS)
Rows were chosen to be rich in hits. Some 3.1% of all compounds tested hit in one or more screens of this group.
TrxR1 substrate: substrates of rat thioredoxin reductase 1; O89049; purified TrxR1 substrate turnover, NADPH consumption readout; Potency, µM (top dose mostly 114 µM), inactives show at the top dose activity change, negative = substrate turnover; 390,000 compounds, 0.01% hits; AID 588456; also: potency is read from the fitted curve at half-maximal effect; % is scaled to controls: 0 for no effect and ±100 for the full control effect; nearly all actives have a fitted effect of over 50% in size
Target sequence (O89049 whole entry, looked up): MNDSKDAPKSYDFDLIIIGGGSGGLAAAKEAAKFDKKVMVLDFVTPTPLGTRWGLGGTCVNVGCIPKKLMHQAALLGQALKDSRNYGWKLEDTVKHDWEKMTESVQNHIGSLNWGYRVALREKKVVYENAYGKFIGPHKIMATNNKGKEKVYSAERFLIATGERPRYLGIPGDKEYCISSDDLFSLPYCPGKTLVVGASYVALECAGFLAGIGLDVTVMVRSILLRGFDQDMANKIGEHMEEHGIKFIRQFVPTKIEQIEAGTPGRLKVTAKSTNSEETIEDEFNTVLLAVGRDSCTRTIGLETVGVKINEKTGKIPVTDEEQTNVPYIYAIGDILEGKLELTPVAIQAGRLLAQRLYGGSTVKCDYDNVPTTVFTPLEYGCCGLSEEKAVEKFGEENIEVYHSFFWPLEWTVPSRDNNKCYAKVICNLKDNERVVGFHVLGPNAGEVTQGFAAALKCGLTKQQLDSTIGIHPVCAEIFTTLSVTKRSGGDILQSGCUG
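Rat TrxR1, dispensed at 90 nM, was prereduced with 400 uM NADPH (final) for 5 min at ~22 deg C, then incubated with compound 15 min before 400 uM selenite. A first-read NADPH fluorescence drop versus no-compound background flagged substrates.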
Mito fusion yeast: blocks mitochondrial division or promotes mitochondrial fusion; S. cerevisiae fusion-defective mutant growth rescue, CellTiterGlo 48 h; Potency, µM (series often up to 46.1 µM), for inactives: at the top dose growth rescue (activation), hits mostly activators; 320,000 compounds, 0.23% hits; also: potency is read from the fitted curve at half-maximal effect; % of control where 0% means no effect; nearly all actives have a fitted effect of over 45% in size
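Yeast fusion mutant, YPEG (non-fermentable carbon), compound, 48 h at 37C non-permissive; CellTiterGlo added, 10 min RT, luminescence read. Rescued growth = division inhibition.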
rTrxR1 inhibitor: rat TrxR1 inhibition; 390,000 compounds, 1% hits; Potency, µM (doses to about 114 µM), for the others: top-dose activity change, negative = inhibition, most hits filed as inhibitors; recombinant rTrxR1, NADPH fluorescence consumption, selenite substrate; also: potency is read from the fitted curve at half-maximal effect; % is scaled to controls: 0 for no effect and ±100 for the full control effect; nearly all actives have a fitted effect of over 65% in size
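Rat TrxR1 (90 nM in the dispensed reagent) was pre-reduced with 400 uM NADPH for 5 min at room temperature, then incubated with compound for 15 min. After 400 uM selenite was added, NADPH fluorescence (Ex 340/Em 450 nm) was followed for 8 min.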
Nrf2 block: blocks Nrf2 signaling; A549 ARE-Fluc reporter, luciferase luminescence, 18-24 h; 360,000 compounds, 2.1% hits; Potency, µM (titrated, usually from 46 µM), for inactives: at the top dose activity change, negative = inhibition, most hits filed as inhibitors; also: potency is read from the fitted curve at half-maximal effect; % is scaled to controls: 0 for no effect and ±100 for the full control effect; nearly all actives have a fitted effect of over 60% in size
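Nrf2 function is reported as luminescence of an ARE-controlled luciferase in A549 cells. Compounds were tested at several concentrations, and a CellTiter-Fluor read on the same wells flagged cytotoxicity.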
A549 tox: counter-screen for Nrf2 inhibitors: cytotoxicity in A549 cells; A549 ARE-Fluc cells, CellTiter-Fluor viability, 18-24 h; Potency, µM (doses to about 46 µM), for the others: at the highest dose activity change, negative = cytotoxicity, most hits filed as inhibitors; 390,000 compounds, 0.16% hits; also: potency is read from the fitted curve at half-maximal effect; % is scaled to controls: 0 for no effect and ±100 for the full control effect
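A549 ARE-Fluc cells in 5% FBS OPTI-MEM, 5000 cells/well, rested 2 h then exposed to compounds in concentration-response for 18-24 h at 37 °C. Viability by CellTiter-Fluor fluorescence (Ex 405/Em 525) after 30 min; luciferase luminescence (BugLite, 15 min, RT) read afterwards.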
mIDH1 inhibitor: human IDH1 R132H inhibition; O75874; IDH1-R132H enzyme, NADPH consumption, diaphorase/resazurin fluorescence; Potency, µM (titrated, usually from 76.6 µM), for the others: top-dose activity change, negative = inhibition, hits mostly inhibitors; 390,000 compounds, 0.093% hits; also: potency is read from the fitted curve at half-maximal effect; % is scaled to controls: 0 for no effect and ±100 for the full control effect; nearly all actives have a fitted effect of over 65% in size
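IDH1-R132H (0.5 ug/mL dispensed) in pH 7.5 Tris buffer was preincubated 30 min with compound, then given a substrate mix of 0.016 mM NADPH and 2 mM alpha-KG for 80 min at room temperature; remaining NADPH was read by diaphorase/resazurin fluorescence.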
IDH1 autofl: interferes with resorufin fluorescence in IDH1 counter-screen; inhibition of signal, % at 51.2 µM; 750 tested, under 10 active; Resorufin detection reagent fluorescence interference, cell-free; shares compounds with mIDH1 inhibitor;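 also: 0% = wells with normal resorufin and full inhibition = wells lacking resorufin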
IDH1 WT: selectivity of mutant IDH1 inhibitors: human wild-type IDH1 | shares compounds with mIDH1 inhibitor | WT IDH1 enzyme, NADPH diaphorase/resazurin fluorescence | Potency, µM (highest dose often 115 µM), for inactives: at the top dose activity change, negative = inhibition, most hits filed as inhibitors | 750 compounds, 9% hits | AID 623995;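 also: potency is read from the fitted curve at half-maximal effect; 0% = full WT IDH1 enzyme control and full inhibition = no enzyme wells; nearly all actives have a fitted effect of over 55% in size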
mIDH1 confirm: confirmation of human mutant IDH1 inhibitors. 750 compounds, 83% hits. IDH1 R132H enzyme, NADPH diaphorase/resazurin fluorescence. AID 624002. Potency, µM (top dose mostly 76.6 µM), for the others: at the highest dose activity change, negative = inhibition, most hits filed as inhibitors. shares compounds with mIDH1 inhibitor; also: potency is read from the fitted curve at half-maximal effect; nearly all actives have a fitted effect of over 50% in size
* hit, by the source's call; ? = inconclusive; · = no result given; [ ] = dose if it differs, or a comment. Calls follow the shape of the dose curve; as a rule, active = well fitted curve in the direction sought with a large enough effect; inconclusive = small, poorly fitted or top-dose-only effect, or another doubt; inactive = no such curve, though single readings can be large; an effect the other way counts as inactive or inconclusive.

SMILES | TrxR1 substrate | Mito fusion yeast | rTrxR1 inhibitor | Nrf2 block | A549 tox | mIDH1 inhibitor | IDH1 autofl | IDH1 WT | mIDH1 confirm
COc1ccccc1-c1nn2c(-c3cc(C)[nH]n3)nnc2s1 | -10%[0.0914 µM] | · | -14% | ? | 0% | · | · | · | ·
Cc1ncc(CO)c2c1Oc1nc(-c3ccccc3F)nc(SCC(=O)N(C)c3ccccc3)c1C2 | ? | 3% | ? | ? | -9% | 52µM* | -1 | 10% | ?
O=C(NC1CCCC1)c1cnn2c(C(F)(F)F)cc(-c3ccco3)nc12 | 17% | 8% | ? | ? | -13% | 5% | · | · | ·
N#CC1=C(N)C(C#N)(C#N)C(c2cccnc2)C2COCC=C12 (stereo unspecified) | 5%[57.1 µM] | -4% | -4%[57.1 µM] | 10% | -1% | ? | 4 | 47% | 40µM*
CCC(c1nnnn1C1CCCCC1)N(Cc1ccco1)Cc1cc2ccc(OC)cc2[nH]c1=O (stereo unspecified) | 11%[57.1 µM] | ? | 21%[57.1 µM] | 23µM* | ? | ? | -5 | 4% | ?
COc1ccc(N(C(=O)Cc2cccs2)C(C(=O)NC2CCCCC2)c2cccn2C)cc1 (stereo unspecified) | -1% | -4% | 4% | -18% | -7% | ? | -3 | 15% | 40µM*
O=C(/C=C/c1cccs1)Nc1scc(-c2ccccc2)c1C(=O)O | 10%[57.1 µM] | 5% | 24%[57.1 µM] | ? | -14% | ? | -25 | 35µM* | 35µM*
N=c1c(S(=O)(=O)c2ccccc2)cc2c(=O)n3ccccc3nc2n1C1CCCC1 | 8% | -39% | 26% | 2% | 15% | 18µM* | 0 | 5% | 7.1µM*
CCOc1cc(C2c3c(-c4ccccc4O)n[nH]c3C(=O)N2CCc2ccccc2)ccc1O (stereo unspecified) | -10% | · | -2% | 4% | 1% | ? | -3 | 9% | ?
CCOc1ccc(CCNC(=O)c2ccc(C)c(-n3cnc4cccnc43)c2)cc1 | 1% | · | 16% | -1% | -9% | 12% | · | · | ·
CCOc1ccc(C2c3c(oc4ccccc4c3=O)C(=O)N2CCCN2CCOCC2)cc1 (stereo unspecified) | -2% | -2% | ? | -13% | -9% | -3% | · | · | ·
O=[N+]([O-])c1ccc(/C=N/Nc2ccc3ccccc3c2)o1 | -17% | -9% | ? | 2% | -17% | 0% | · | · | ·
CCCCc1ccc(-n2nc3cc(C)c(NC(=O)Cc4ccccc4)cc3n2)cc1 | -7% | · | -5% | ? | 5% | -18% | · | · | ·
COC(=O)c1ccc(C2c3c(-c4ccccc4O)n[nH]c3C(=O)N2Cc2cccnc2)cc1 (stereo unspecified) | -4% | · | 6% | 8% | -1% | ? | 5 | 0% | 40µM*
CC(=O)C1=C(c2ccccc2)N(C(C)=O)n2c(C)nnc2S1 | 11% | -2% | 7% | -7% | -7% | 29µM* | -6 | -130% | 6.3µM*
CCCCCCCCCCN(CCCCCCCCCC)c1ccc(/C=C/c2ccnc3ccccc23)cc1 | 4% | · | 9% | · | · | · | · | · | ·
CN(C(=O)c1cccc(NC(=O)Cc2ccc(NC(=O)C3CCCN(C(=O)CCc4ccccc4)C3)cc2)c1)C1CC1 (stereo unspecified) | -4% | · | 8% | ? | -3% | -2%[38.3 µM] | · | · | ·
COc1cc2c(-c3ccc4cc[nH]c4c3)c(-c3ccsc3)oc(=O)c2cc1OC | 9%[57.1 µM] | 3% | 23%[57.1 µM] | -14% | -16% | ? | -8 | -1% | 11µM*
C#CCOCCOCCOCCNc1nc(N2CCN(C(=O)[C@H](CCCCN)n3cc(C(N)CO)nn3)CC2)nc(N2CCN(C(=O)[C@H](CCC(=O)O)n3cc(C(N)CC(C)C)nn3)CC2)n1 (stereo partly specified) | · | -30% | · | · | · | · | · | · | ·
COc1ccc(N(C(=O)c2ccco2)C(C(=O)NC2CCCC2)c2cccs2)cc1 (stereo unspecified) | 4%[57.1 µM] | -9% | 10%[57.1 µM] | -10% | -13% | ? | -1 | -7% | ?
CC(=O)c1cccc(N(C(=O)CS(=O)CC(=O)Nc2ccc(F)cc2)C(C(=O)NC2CCCCC2)c2ccc(C)o2)c1 (stereo unspecified) | -14% | 0% | ? | -11% | 8% | ? | 0 | 1% | 16µM*
Cc1sc2nc(CSc3ccccc3)nc(N3CCC(C(N)=O)CC3)c2c1C | -4% | 9% | 31% | ? | 1% | 0% | · | · | ·
CN(C)c1cccc(NC2=CC(=[N+]3CCOCC3)CC(C)(C)C2)c1 | -8%[57.1 µM] | 3% | 1%[57.1 µM] | -10% | -13% | -9% | · | · | ·
COc1ccc(-c2cn3c(n2)sc2cc(C(=O)NCc4ccccc4)ccc23)cc1 | 1% | · | -1% | 7% | -7% | -16% | · | · | ·
COc1ccc(/C=C/C(=O)NC(=S)Nc2ccc(S(=O)(=O)Nc3cc(OC)ncn3)cc2)cc1 | -1%[57.1 µM] | 2% | -31%[57.1 µM] | 7% | -11% | ? | 7 | 40µM* | 5µM*
SMILES | TrxR1 substrate | Mito fusion yeast | rTrxR1 inhibitor | Nrf2 block | A549 tox | mIDH1 inhibitor | IDH1 autofl | IDH1 WT | mIDH1 confirm
Cc1cccc(N2CCN(C(=O)C3CCN(S(=O)(=O)Cc4ccccc4)CC3)CC2)c1C | -3% | · | 6% | -3% | -3% | -10% | · | · | ·
O=C(O)c1cccc(-c2cccc(-c3nn4c(=O)cc(N5CCNCC5)nc4s3)c2)c1 | · | · | · | 5% | -8% | · | · | · | ·
O=C(C[n+]1ccccc1Cl)c1ccc2ccccc2c1 | 13% | · | -5% | · | · | · | · | · | ·
CC(C)C[C@@H](CN1CCC[C@@H]1CN1C(=O)C(=O)NC[C@@H]1Cc1ccccc1)N1C[C@H](Cc2ccccc2)N(CC2CCCCCC2)C(=O)C1=O | 0% | · | 15% | ? | ? | 40µM* | 2 | 6% | 20µM*
COc1cccc(Cn2c(=O)n(-c3cccc(Cl)c3)c(=O)c3c4c(sc32)CN(C(C)=O)CC4)c1 | -1% | · | -6% | ? | -7% | ? | 0 | 14µM* | 14µM*
COc1ccc(C)cc1-n1nnnc1SCc1csc(C)n1 | -2%[57.1 µM] | 2% | 26%[57.1 µM] | -15% | -3% | -1% | · | · | ·
CC1=C(c2ccc(C)c(C)c2)S(=O)(=O)N=C1N1CCC(C(=O)N2CCC(C(N)=O)CC2)CC1 | -9%[57.1 µM] | · | -17%[57.1 µM] | ? | 0% | · | · | · | ·
